# The list is not random: actives were taken first. Their share in the collection is about 4%.
# MazEF act: activators of E. coli MazEF toxin-antitoxin RNase; P0AE70; FAM/BHQ RNA-DNA oligo cleavage fluorescence, 5 h; activation, % at 20 µM; 0.32% of 350,000 active; in the data active = activation above about 50%
# Target sequence (P0AE70 whole entry, looked up): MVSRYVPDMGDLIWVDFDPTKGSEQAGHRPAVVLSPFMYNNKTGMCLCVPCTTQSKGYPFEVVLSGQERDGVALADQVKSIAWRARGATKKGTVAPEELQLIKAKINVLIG
# GDH-TPI inh: counter-screen for M. tuberculosis FBA inhibitors: GDH-TPI coupled enzymes; GDH-TPI coupled enzyme counterscreen, NADH absorbance; inhibition, % at 4.8 µM; 1.2% of 360,000 active; AID 588335;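 also: 0% = DMSO wells and 100% = wells lacking the enzyme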
# CCHF vOTU inh: blocks the CCHF virus ovarian tumor domain protease | CCHFV vOTU protease, Pep-AMC fluorescence | inhibition, % at 11.5 µM | 0.55% of 370,000 active; also: 0% = vehicle wells with enzyme and 100% = no enzyme wells
# Mtb bLac sens: beta-lactam sensitization of Mtb H37Rv; M. tuberculosis H37Rv growth with meropenem, percent inhibition; inhibition, % at 25 µM; 0.27% of 330,000 active; AID 434955; call rule not given here;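 also: growth measured after seven days incubation then overnight dye step; 0% = bacteria only wells and 100% = bacteria with antibiotic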
# Mtb FBA inh: Mtb fructose-bisphosphate aldolase inhibition; P9WQA3; purified M. tuberculosis FBA, fluorescence read-out; inhibition, % at 1 µM; 2.3% of 360,000 active; in the data active = inhibition above about 27%;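 also: 0% = vehicle and 100% = reference inhibitor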
# Target sequence (P9WQA3 whole entry, looked up): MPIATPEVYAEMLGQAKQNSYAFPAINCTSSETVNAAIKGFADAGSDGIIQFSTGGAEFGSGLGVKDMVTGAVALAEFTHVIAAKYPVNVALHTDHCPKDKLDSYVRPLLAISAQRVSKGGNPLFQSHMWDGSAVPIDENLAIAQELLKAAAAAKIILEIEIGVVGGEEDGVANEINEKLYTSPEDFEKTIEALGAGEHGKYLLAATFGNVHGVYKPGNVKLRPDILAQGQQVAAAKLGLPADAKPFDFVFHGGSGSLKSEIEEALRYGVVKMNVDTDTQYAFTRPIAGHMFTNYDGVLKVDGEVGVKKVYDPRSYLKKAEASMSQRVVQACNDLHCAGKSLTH
# Active calls of the source: *; ? = inconclusive; . = not tested or not shown; + = active, no number. Rule as the data show it, unless noted: active = inhibition above about 30%; inactive = the rest.
SMILES,MazEF act,GDH-TPI inh,CCHF vOTU inh,Mtb bLac sens,Mtb FBA inh
O=c1cc(-c2ccc(O)cc2)oc2c(O)c(O)c(O)c(O)c12,1,37*,11,1,5
COC(=O)[C@]12C[C@H](CC(=O)NCCC(C)C)C(=O)N(Cc3ccc4c(c3)OCO4)C1=C[C@H](COCc1ccccc1)O[C@@H]2C,.,.,20,.,.
Cc1cccn2c(=O)c3cc(C(=O)NCCc4ccccc4)c(=N)n(CC4CCCO4)c3nc12 (centres undefined),22,1,-87,3,119*
Cc1ccc2nc(-c3ccccc3N)[nH]c2c1,7,6,-223,3,+
Cn1c2ccsc2c2ncn(Cc3ccccc3F)c(=O)c21,-1,7,-229,3,+
O=C(/C=C/c1ccc([N+](=O)[O-])s1)N1CCCC1,13,4,14,98,-4
Cc1csc2ncc(C(=O)Nc3ccccc3Cl)c(=O)n12,9,4,-4,3,2
Cc1ccc2cc3cc(C(=O)NCCCN4CCCC4=O)oc3nc2c1,11,22,-161,-5,156*
COC(=O)c1ccc(CC(=O)c2ccc(O)cc2O)o1,10,33*,.,2,-3
O=c1c2[nH]c3ccc(Br)cc3c2ncn1Cc1ccncc1,-5,.,.,-6,.
CC(Sc1nc(-c2ccco2)nc2c1c(=O)n(C)c(=O)n2C)C(=O)O (centres undefined),9,32*,9,-4,-2
CC(=O)OCC(=O)N1CCN(C(=O)C(=O)c2cccc(C(F)(F)F)c2)CC1,.,.,-3,.,.
N=C1C(c2nc3ccccc3s2)=C(O)CN1NC(=O)c1ccco1,11,47*,17,-6,8
C=CCOC(=O)c1[nH]c2c(c1C)C(=O)CC(c1ccco1)C2 (centres undefined),-2,.,.,-9,.
Cc1cc(-c2ccccc2)c2ccc(NC(=O)C(C)(C)C)nc2n1,6,46*,2,6,14
O=C(NN=Cc1ccc(O)cc1)c1cc(-c2ccc(Cl)cc2)n[nH]1,.,.,-1,.,.
COC(=O)C1=C(C)N(Cc2ccc(C(F)(F)F)cc2)C(=NCc2ccccc2C(F)(F)F)NC1c1ccccc1 (centres undefined),.,.,12,.,.
Clc1ccccc1CSc1nc2ccncc2[nH]1,6,-6,-3,-1,1
CC(=O)c1cc(-c2cc3ccccc3o2)c(=O)n2c1CCC2,.,.,-1,.,.
CCN(CC)C(=O)COc1ccc2oc(-c3ccco3)cc(=O)c2c1,4,25,-139,-7,134*
COc1ccc(-c2cc(=O)oc3cc(OCC(=O)NCC4CCC(C(=O)O)CC4)ccc23)cc1 (centres undefined),-4,33*,7,0,6
CNc1oc(-c2ccccc2Cl)nc1C#N,-11,8,7,-7,12
CCC(C)Sc1cc(-c2nc3ccc(C)cn3c2NCc2ccccc2)ccc1OC (centres undefined),-13,10,-13,14,64*
COC(=O)c1cc2c(c3c4cc(F)ccc4n(S(=O)(=O)c4cccc(C)c4)c13)C(=O)N(Cc1ccco1)C2,.,.,5,.,.
CC(C)c1cc(NCC2CCCO2)n2c(nc3ccccc32)c1C#N (centres undefined),-3,8,-194,-9,+
SMILES,MazEF act,GDH-TPI inh,CCHF vOTU inh,Mtb bLac sens,Mtb FBA inh
O=C(NN=Cc1ccc(N(CCCl)CCCl)cc1)c1cccnc1,1,38*,20,.,-1
CC(=O)N1N=C(c2ccc(C)o2)CC1c1ccc(F)cc1 (centres undefined),5,71*,-3,-3,-1
COc1ccc(NC(=O)N(CCc2c(C)[nH]c3ccccc23)Cc2cccs2)cc1OC,.,.,0,.,.
Cc1cc(=O)oc2cc(NC(=O)CCCC(=O)O)ccc12,11,19,-75,-10,+
CC(=O)Nc1cccc(C(C)C2=CCCCC2)c1 (centres undefined),.,.,11,.,.
COc1cc(C(=O)OCC(=O)N2CCOCC2)c([N+](=O)[O-])cc1OC,14,0,-2,-2,1
COc1ccc(C2CC(c3ccccc3F)=NN2c2ccc(S(N)(=O)=O)cc2)cc1 (centres undefined),-1,-9,-97,.,156*
O=C(Oc1cncc(Cl)c1)c1sccc1Cl,7,9,-3,3,-3
Cc1cccc(S(=O)(=O)Nc2cccc3c2C(=O)c2ccccc2-3)c1,-44,-12,16,-1,2
O=C(NCc1ccccc1Cl)c1ccc(CSc2nc3ccncc3[nH]2)cc1,3,-1,4,12,150*
CC(C)CNC(=O)OCc1cn(Cc2ccccc2F)nn1,.,.,-4,.,.
Cc1ccc(-n2[nH]c(C)c(C=Nc3ccc4[nH]c(=O)[nH]c4c3)c2=O)cc1C,63*,17,10,1,1
O=[N+]([O-])c1cc(/C=N/NC(=S)Nc2ccccc2Cl)ccc1Cl,-3,33*,-13,-4,-1
COc1ccc(CNS(=O)(=O)/C=C/c2ccccc2CNC(=O)OC(C)(C)C)cc1,.,.,0,.,.
COc1ccc2cc3cc(C(=O)NCCCN4CCC(C)CC4)oc3nc2c1,15,32*,.,-1,+
N#Cc1nc(-c2cccc3ccccc23)oc1NCC1CCCO1 (centres undefined),1,9,-268,1,+
O=c1[nH]c(N/N=C/c2ccc(O)cc2)nc2ccccc12,51*,28,-34,0,23
COc1ccc(/C=C(/NC(=O)c2ccc(Br)o2)C(=O)Nc2cccc(C(=O)O)c2)cc1,0,34*,20,.,3
COc1ccc2cc3cc(C(=O)NCCCN4CCOCC4)oc3nc2c1,4,33*,-259,11,+
CCN(CC)C(=O)CC[C@H]1CC[C@]2(CCCN(CC3CC3)C2)O1,.,.,-1,.,.
O=c1c2ccccc2nc(/C=C/c2ccccc2)n1CCCO,6,35*,20,6,1
COc1ccc(/C=C/C(=O)Nc2ccc(-n3nncc3-c3ccc(OC)c(OC)c3)cc2)cc1OC,-18,36*,-14,-2,-3
Cc1cc(OCC(=O)Nc2ccc(S(=O)(=O)N3CCN(C)CC3)cc2)cc(C)c1Cl,0,7,7,-2,-3
C=C(C)CSc1nc2ccccc2c(=O)n1-c1c(C)n(C)n(-c2ccccc2)c1=O,3,5,-11,-13,1
COCCn1c(-c2ccc(OC)cc2)c(-c2ccc(OC)cc2)oc1=O,6,-3,-3,9,131*
O=S(=O)(CC1NCc2ccccc21)NCc1ccc(F)cc1 (centres undefined),.,.,2,.,.
CCC(NC(=O)C1CCCN(c2ncccn2)C1)c1ccccc1 (centres undefined),.,.,-3,.,.
CCCCCCCCN1C(=O)N2Cc3ccccc3C2CS1(=O)=O (centres undefined),.,.,7,.,.
CCCC(C)Sc1nc2c([nH]1)c(=S)n(C)c(=O)n2C (centres undefined),10,35*,0,.,-2

# Screening data deposited in PubChem BioAssay by several laboratories.
